Structures can show the parent of a compound that is named as a salt. Bounds are passed on as bounds.

The text below walks through data of paper PMC6792352, “Limited Chemical Structural Diversity Found to Modulate Thyroid Hormone Receptor in the Tox21 Chemical Library” (Environmental Health Perspectives, 2019).

For the assay, the system named is thyroid hormone receptor (endogenous TRα and TRβ). Details: species or system GH3-TRE-Luc (rat pituitary); GH3-TRE-Luc luciferase reporter, antagonist mode against 1 nM T3, loss of signal, qHTS. The note with it: read-out: Average AC50 (uM) GH3-TRE-Antag, antagonist mode, 1 nM T3, no GH3 cytotoxicity hit.
As for `CCOc1ccc2[nH]cc(C(=O)NCc3ccccc3)c(=O)c2n1` [CP-457920], the AC50 was found to be 45.2 µM. On to `O=C(O)[C@@H]1[C@H](C(=O)O)[C@H]2CC[C@@H]1O2` [Endothal], for which the half-maximal activity concentration (AC50) was 77.2 µM.

For `COc1ccc(CN(CCN(C)C)c2ccccn2)cc1` [Pyrilamine maleate], the half-maximal activity concentration (AC50) amounted to 32.2 µM.

`Nc1c2ccccc2nc2ccccc12` [9-Aminoacridine, monohydrochloride, monohydrate]: the AC50 worked out at 3.62 µM. As to `CCCCCCCCCC/C=C/C1CC(=O)OC1=O` (centres unmarked) [3-(Dodecenyl)dihydro-2,5-furandione], the AC50 was above 90 µM. For `CN(CCOc1ccc(CC2SC(=O)NC2=O)cc1)c1ccccn1` (centres unmarked) [Rosiglitazone maleate], the AC50 worked out at 75.1 µM.

As to `COc1ccc(-c2coc3cc(O)cc(O)c3c2=O)cc1` [Biochanin A], the concentration at half-maximal activity (AC50) is 67 µM. As for `COc1ccc(-n2nc(C(F)F)cc2-c2ccc([S+](C)[O-])cc2)cc1` (centres unmarked) [Difpas-pyrazole], the figure is 70.2 µM; as for `NC(=S)NC(N)=S` [2,4-Dithiobiuret], 45 µM.

Take `CCc1ccc(C(=O)C(C)CN2CCCCC2)cc1` (centres unmarked) [Eperisone hydrochloride]: the concentration at half-maximal activity (AC50) turned out to be 38.3 µM. With `Nc1ccc2cc3ccccc3cc2c1` [2-Aminoanthracene], the AC50 worked out at 3.18 µM. As for `COC(=O)c1c(Cl)c(Cl)c(C(=O)OC)c(Cl)c1Cl` [Chlorthal-dimethyl], the figure is 72.5 µM; as for `CCC(=O)Oc1ccc(/C(CC)=C(\CC)c2ccc(OC(=O)CC)cc2)cc1` [Diethylstilbestrol dipropionate], 56.1 µM; as for `CCCCCCOc1ccc(N)cc1` [4-Hexyloxyaniline], 59.8 µM. For `COc1c(C)c2c(c(O)c1C/C=C(\C)CCC(=O)O)C(=O)OC2` [Mycophenolic acid] the value was 0.537 µM.

`CC(C)CCCCCCCCCCCCCCC(=O)O` [Isooctadecanoic acid]: the concentration at half-maximal activity (AC50) was 16.3 µM. As for `CC(=O)OCC(=O)[C@H]1CC[C@H]2[C@@H]3CCC4=CC(=O)CC[C@]4(C)[C@H]3CC[C@]12C` [Deoxycorticosterone acetate], the figure is 25.2 µM; as for `O=C(O)C[C@H](O)C[C@H](O)/C=C/c1c(C2CC2)nc2ccccc2c1-c1ccc(F)cc1` [Pitavastatin calcium], 46.3 µM; as for `O=C(c1ccc(O)cc1)c1ccc(Cl)cc1` [4-Hydroxy-4'-chlorobenzophenone], 86.9 µM. With `CCCCCCCCCCCCCCCC(=O)OC[C@H](O)[C@H]1OC(=O)C(O)=C1O` [Ascorbyl palmitate], the concentration at half-maximal activity (AC50) is above 50 µM. On to `COc1ccc(/C=C/C(=O)Nc2ccccc2C(=O)O)cc1OC` [Tranilast], for which the AC50 was found to be 12.3 µM. As for `CCCCOc1cc(C(=O)OCCN(CC)CC)ccc1N` [Benoxinate hydrochloride], the figure is 11.8 µM; as for `O=C(O)COc1cc(Cl)c(Cl)cc1Cl` [2,4,5-Trichlorophenoxyacetic acid], 70.6 µM; as for `CCCCCCCCCCCCCCCCCCCCCC(=O)Nc1ccn([C@@H]2O[C@H](CO)[C@@H](O)[C@@H]2O)c(=O)n1` [Enocitabine], 17.3 µM. `C#C[C@]1(O)CC[C@H]2[C@@H]3CCc4cc(O)ccc4[C@H]3CC[C@@]21C` [17alpha-Ethinylestradiol]: the AC50 came out at 16.2 µM.

Consider `CCCCCCCC(=O)Oc1c(Br)cc(C#N)cc1Br` [Bromoxynil octanoate], for which the half-maximal activity concentration (AC50) was found to be 74 µM.

On to `CC(C)(C)C(O)C(Oc1ccc(Cl)cc1)n1cncn1` (centres unmarked) [Triadimenol], for which the AC50 is above 90 µM.

Turning to `C#C[C@]1(O)CC[C@H]2[C@@H]3CCC4=CC(=O)CC[C@]4(C)[C@H]3CC[C@@]21C` [Ethisterone], the half-maximal activity concentration (AC50) is 7.79 µM. Consider `CC(Cc1ccccc1)(NC(=O)CN)c1ccccc1` (centres unmarked) [Remacemide hydrochloride], for which the AC50 was determined as 21.8 µM.

With `CCOC(=O)C1=NN(c2ccccc2)C(=O)C1` [Ethyl 5-oxo-1-phenyl-4,5-dihydro-1H-pyrazole-3-carboxylate], the AC50 was found to be 47.8 µM.

As for `O=C(O)c1cc(Oc2ccc(C(F)(F)F)cc2Cl)ccc1[N+](=O)[O-]` [Acifluorfen], the concentration at half-maximal activity (AC50) was found to be 71.8 µM. For `CCCCCC/C=C\CCCCCCCC(=O)O` [(Z)-Hexadec-9-enoic acid] the value was 44.5 µM; for `CCCCCCC[N+](CC)(CC)CCCCc1ccc(Cl)cc1` [Clofilium tosylate], 16.3 µM; for `C[C@]12C=CC(=O)N[C@@H]1CC[C@@H]1[C@@H]2CC[C@]2(C)[C@@H](C(=O)Nc3cc(C(F)(F)F)ccc3C(F)(F)F)CC[C@@H]12` [Dutasteride], 3.44 µM. As to `NC(N)=NCc1cccc(I)c1` [3-Iodobenzylguanidine hemisulfate], the concentration at half-maximal activity (AC50) stood at 16.3 µM.
